Assay outcomes deposited in PubChem BioAssay by several laboratories.
In the library only some 32% were active in any assay of this set; here they are far more common.
CYP2C19 act: increases human CYP2C19 enzyme activity. P33261. recombinant CYP2C19, luciferin-H EGE luminescence; hits give high values; 0 = fully inhibited enzyme, 1 = untreated enzyme. 96,000 tested, under 10 active. activation factor at 5 µM;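 active = activation factor of at least 2 at 5 µM in the primary screen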;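 also: 0 = wells with 2.5 mM tranylcypromine and 1 = vehicle-only wells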
Target sequence (P33261 whole entry, looked up): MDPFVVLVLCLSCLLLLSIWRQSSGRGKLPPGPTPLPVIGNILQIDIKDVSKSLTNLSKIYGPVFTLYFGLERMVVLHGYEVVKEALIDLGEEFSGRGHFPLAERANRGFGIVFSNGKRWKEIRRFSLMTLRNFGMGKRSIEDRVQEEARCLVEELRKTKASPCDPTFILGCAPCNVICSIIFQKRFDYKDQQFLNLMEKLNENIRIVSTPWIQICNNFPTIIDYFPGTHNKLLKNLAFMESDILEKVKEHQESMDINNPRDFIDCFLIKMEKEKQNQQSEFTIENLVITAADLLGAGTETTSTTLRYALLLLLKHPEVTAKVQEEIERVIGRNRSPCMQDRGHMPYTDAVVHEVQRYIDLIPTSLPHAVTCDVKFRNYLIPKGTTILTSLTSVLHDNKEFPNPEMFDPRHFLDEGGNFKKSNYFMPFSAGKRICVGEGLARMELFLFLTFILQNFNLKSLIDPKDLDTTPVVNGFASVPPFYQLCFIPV
CYP2C19 inh: inhibitors of human CYP2C19; AID 778; 96,000 compounds, 21% hits; inhibition, % at 5 µM; P33261; CYP2C19 Supersomes, luciferin-H EGE luminescence, 30 min;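 active = CYP2C19 inhibition above a set limit at 5 µM in the primary screen, cut at about 50% in these data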;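 also: plate controls were negative control wells for no effect and 2.5 mM tranylcypromine positive control for full effect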
PostGolgi ctrl: growth of the yeast control strain, post-Golgi counter-screen. efflux-deficient yeast background strain, growth absorbance A615, 16 h. inhibition, % at 10 µM. 98,000 compounds, 5% hits. AID 738
CYP2C9 act: activators of human CYP2C9; recombinant CYP2C9, luciferin-H conversion, luminescence; hits give high values; factor 1 = untreated enzyme, 0 = blocked; 96,000 compounds, 1.4% hits; P11712; activation factor at 5 µM;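 active = activation factor of 2 or more for CYP2C9 at a 5 µM dose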;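 also: 0 = sulfaphenazole-blocked wells and 1 = vehicle-only wells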
CYP2C9 inhib: human CYP2C9 inhibition; P11712; CYP2C9 Supersomes, luciferin-H conversion, luminescence; inhibition, % at 5 µM; 96,000 compounds, 20% hits; AID 777;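 active = blocking of liver enzyme CYP2C9 beyond about 50% at 5 µM, limit read from the data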
PostGolgi yeast: growth inhibition of a yeast mutant, post-Golgi transport screen; post-Golgi transport phenotypic cell assay; 98,000 compounds, 0.9% hits; inhibition, % at 10 µM;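 also: yeast cells grown in 1536-well plates; yeast grown about 18 h at 30C before absorbance read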
* marks the source's active call; other numbers are inactive results; x = no result shown. Rule as the data show it, unless noted: active = inhibition above about 30%; inactive = the rest.

SMILES | CYP2C19 act | CYP2C19 inh | PostGolgi ctrl | CYP2C9 act | CYP2C9 inhib | PostGolgi yeast
COc1ccc(N2CCN(C(=O)CSc3nnc(-c4cccnc4)n3-c3ccccc3)CC2)cc1 | 0.8 | 19.2 | -7.8 | 0.9 | 7.5 | -3.5
CC(=O)NCCOc1ccc2oc3ccccc3c2c1 | 0.9 | 6.4 | 23.5 | 0.9 | 7.5 | 5.9
Cc1ccc(/C=C/c2nnc(-c3ccc(C)cc3)o2)cc1 | 0.8 | 15.5 | -1.1 | 0.6 | 39.6 | 18.1
COc1ccc(-n2cnnc2SCC(=O)c2cc(C)n(Cc3cccs3)c2C)cc1 | 0 | 99.0* | 10.7 | 0.2 | 76.5* | -1.0
Cc1cc2c(c(SCC(=O)NCCc3ccccc3)n1)C(=O)OC2 | 0.7 | 29.6 | 4.2 | 0.9 | 12.4 | -0.7
Cc1cccc2cc(C#N)c(SCC(=O)N3CC(=O)Nc4ccccc43)nc12 | 1 | 3.9 | -7.8 | 0.5 | 47.6 | 0.1
CC(NC(=O)C(Cc1ccccc1)N1C(=O)C2C3CCC(C3)C2C1=O)c1ccccc1 (centres undefined) | 0.6 | 43.1 | 31.7* | 1 | 4.7 | -1.3
CCSc1nnc(NC(=O)C2CC=CCC2C(=O)O)s1 (centres undefined) | 1 | -0.2 | 0.9 | 0.2 | 79.2* | 2.0
O=C(CC(=O)c1ccccc1O)c1cccc(F)c1 | 0.7 | 30.6 | 37.9* | 0.9 | 13.5 | 9.9
O=C(CN(c1ccc(F)cc1)S(=O)(=O)c1ccc2c(c1)OCCO2)NCC1CCCO1 (centres undefined) | 0.9 | 11.0 | 33.3* | 0.8 | 19.9 | -5.1
COc1cccc(-n2nnc3c(=O)n(CC(=O)N4CCC(Cc5ccccc5)CC4)cnc32)c1 | 1.1 | -5.6 | 26.4 | 1.1 | -10.0 | 5.3
Cc1[nH]c2ccc(C(=O)OCCN(C)C)cc2c1C | 0.1 | 85.5* | 8.4 | 0.8 | 23.3 | 3.0
O=C(NC1c2ccccc2-c2ccccc21)N1CCCCC1 | 0.7 | 26.8 | 12.4 | 1 | 3.7 | -7.0
c1ccc(C2Nc3ccccc3-c3nc4ccccc4n32)nc1 (centres undefined) | x | x | 3.0 | x | x | -2.1
O=c1nc(NC2CCCC2)ccn1Cc1cccc(Br)c1 | 1 | 1.8 | 49.8* | 1.2 | -23.4 | -5.6
O=C1c2ccccc2C(=O)N1Cc1nc(-c2ccccc2)no1 | 0.5 | 49.3 | x | 0.9 | 14.0 | x
COC(=O)[C@H](CCSC)NC(=O)NCc1ccccn1 | 0.9 | 7.2 | 1.1 | 1.1 | -5.2 | 6.4
CCCCCSc1nnc2c(n1)OC(c1cccn1C)N(C(C)=O)c1ccccc1-2 (centres undefined) | 0.5 | 45.1 | 4.1 | 0.2 | 82.6* | 0.2
CCOC(=O)C(C)N1N=C(/C=C/c2ccc(OC)cc2)CCC1=O (centres undefined) | 0.8 | 19.2 | 29.9 | 0.7 | 32.0 | 8.2
COC(=O)C1=CN(CC2CCCO2)C=C(C(=O)OC)C1c1cc(OC)c(OC)c(OC)c1 (centres undefined) | 1 | 0.6 | 17.1 | 0.9 | 6.5 | -8.4
Cc1nc2sc(C(c3ccc(Cl)cc3)N3CC(C)OC(C)C3)c(O)n2n1 (centres undefined) | 0.8 | 20.3 | 16.1 | 1 | -4.2 | 4.3
Cc1cc(C)nc(NS(=O)(=O)c2ccc(-n3cccc3)cc2)n1 | 0.7 | 33.9 | 18.6 | 0.9 | 14.9 | 2.3
CC(C)Sc1nnc([C@H](Cc2c[nH]c3ccccc23)NC(=O)OC(C)(C)C)o1 | 0.6 | 36.2 | 15.7 | 0.5 | 47.9 | -7.0
CCOC(=O)c1sc(NC(C)=O)nc1-c1ccccc1 | 1 | 1.6 | -2.6 | 0.8 | 19.0 | -15.1
CCc1c(C(=O)NNC(=S)NCC(C)C)csc1C | 0.9 | 12.8 | 4.0 | 1.1 | -5.8 | 4.7
SMILES | CYP2C19 act | CYP2C19 inh | PostGolgi ctrl | CYP2C9 act | CYP2C9 inhib | PostGolgi yeast
COc1ccc(S(=O)(=O)N(C)CC(=O)NC2CCCC2)cc1Cl | 0.4 | 55.3* | 11.8 | 1.8 | -76.9 | -1.3
O=C(NCCCc1ccccc1)c1ccc(Br)o1 | 0 | 95.5* | 3.0 | 0.5 | 50.8* | -1.1
COc1ccc2cc(CCNC(=O)c3c(-c4ccccc4Cl)noc3C)c(=O)[nH]c2c1 | 0.6 | 42.9 | 7.8 | 0.3 | 67.0* | 1.0
C=CC(=C)CC(NC)c1ccccc1 (centres undefined) | 1 | -0.9 | 2.5 | 1.1 | -10.5 | 0.8
CC12CC3CC(C)(C1)CC(C(=O)NC(=S)N1CCOCC1)(C3)C2 | 0.9 | 5.3 | 1.1 | 1 | -4.1 | -0.5
Cc1cccc(C(=O)N/N=C/c2ccncc2)c1 | 0.4 | 64.1* | -4.7 | 0.6 | 39.0 | -2.3
Nc1nonc1-c1nc2ccccc2[nH]1 | 0.8 | 20.9 | 2.6 | 0.8 | 16.2 | 0.3
Cc1cc(C)nc(NC(=O)NS(=O)(=O)N2CCCCCC2)n1 | 1.1 | -7.2 | 0.3 | 1.1 | -11.6 | 1.4
CCC(C)n1c(SCC(=O)Nc2ccccc2C(F)(F)F)nc2ccsc2c1=O (centres undefined) | 0.5 | 45.5 | 22.7 | 0.3 | 71.9* | 2.4
CCCN1C(=O)/C(=C/c2ccco2)SC1=Nc1ccc(OC)cc1 | 0.9 | 10.0 | 6.3 | 0.7 | 27.8 | -5.5
Cc1ccc(-n2nnnc2SCC(=O)Nc2sc(C)c(C)c2C#N)cc1C | 1 | 1.3 | 14.3 | 0.9 | 14.1 | 18.0
CC(=O)c1c(C)[nH]c(C(=O)NCc2ccccc2Cl)c1C | x | x | 1.1 | x | x | -5.3
NC(=O)C1(N2CCCCC2)CCN(C(=O)NC23CC4CC(CC(C4)C2)C3)CC1 | 0.9 | 14.2 | -10.1 | 0.4 | 56.1* | -2.1
COC(=O)c1ccc(C(c2c(N)n(CC(C)C)c(=O)[nH]c2=O)N2CCN(c3ccccc3)CC2)cc1 (centres undefined) | 0.9 | 10.1 | 35.0* | 0.8 | 24.1 | -16.6
c1coc(C2Nc3ccccc3-c3nc4ccccc4n32)c1 (centres undefined) | 0.2 | 79.8* | 23.9 | 0.1 | 91.2* | -2.3
CCCc1cc(-c2[nH]ncc2-c2ccc3c(c2)OCCCO3)c(O)cc1OC | 0.1 | 86.4* | 39.8* | 0 | 100.3* | 15.2
CCCCOC(=O)n1c(SCC(=O)N(CC)CC)nc2ccccc21 | 0.6 | 38.8 | 31.3* | 0.1 | 86.0* | -6.5
O=C(CN(Cc1ccccc1F)S(=O)(=O)c1ccc(Cl)cc1)NCCCO | 0.5 | 54.4* | 1.6 | 0.9 | 14.2 | 1.3
CCOc1ccc(C(=O)NC(=S)N(Cc2ccccc2)Cc2ccccc2)cc1 | 0.7 | 28.6 | 5.3 | 0.5 | 52.9* | -3.9
O=C(NCCc1cccs1)C12CN(Cc3ccccc3)CC1C(c1cccc([N+](=O)[O-])c1)=NO2 (centres undefined) | 0.5 | 49.9 | -2.6 | 0.3 | 72.6* | -8.3
Cc1cccc(C(=O)Nc2onc(C)c2C#N)c1 | 1.2 | -15.3 | 6.6 | 0.8 | 16.5 | 22.5
Cc1cccc(NC(=O)NC(C)C(c2cccs2)N2CCOCC2)c1 (centres undefined) | 0.2 | 82.6* | 3.0 | 0.6 | 44.5 | 1.0
CCc1ccc(N2C(=O)c3sc4nnc(-c5ccccc5)c(=O)n4c3C2=O)cc1 | 0.9 | 14.3 | 5.4 | 0.4 | 63.6* | -4.9
O=C(NCCCc1ccccc1)c1ccccc1O | 0 | 97.1* | 8.0 | 0.1 | 90.1* | -10.7
S=C(NCCC(c1ccccc1)c1ccccc1)Nc1cccc(Cl)c1 | 0.2 | 80.8* | 11.4 | 0.2 | 81.2* | -2.0
